Hit rate of the full screen: of about 360,000 compounds, about 1,300 (0.36%) were called active. Shown is part of a subset that was picked to be rich in actives. Values without a mark were called inactive. Cut-off read from the data, not from the text of the source: active = inhibition above about 19%; inactive = the rest.

As a reminder, the inhibition is the drop in the measured response relative to a control, in per cent.

This assay has as its system T-cell receptor (TCR). Briefly: small molecules blocking TCR binding to CD3 – biochemical, fluorescence, TAMRA-labeled TCR probe, primary screen (AID 651800).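 Note: recombinant mutant TCR 2C K166C tagged with TAMRA read by polarization; 0% = receptor in buffer alone and 100% = receptor with positive control.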 The conditions noted are these: at 9.4 µM, stronger effect = higher value.
Regarding `Cc1ccc(-c2nn(-c3ccccc3)cc2/C=C/C(=O)Nc2cccc(S(N)(=O)=O)c2)cc1`, the inhibition was 83.6% (active).

On to `COc1ccc(C(=O)NCC[N+](C)(C)C)cc1`, for which the inhibition was -6.67%.

`O=[N+]([O-])c1cc(Cl)cc(/C=N/NC(=S)Nc2cc(S(=O)(=O)N3CCOCC3)ccc2Cl)c1O`: the inhibition is 41.3% (active).

Regarding `Cc1nn(Cc2ccc(Cl)cc2)c(Cl)c1/C=N/NC(=O)CNc1ccccc1F`, the inhibition is 4.16%.

With `COc1ccc(CNS(=O)(=O)c2cc(Br)ccc2Br)cc1`, the inhibition was 1.49%.

For the compound `O=c1[nH]n(-c2ccc([N+](=O)[O-])cc2)c(=O)c2ccccc12`, the inhibition is 57% (active).

Turning to `O=C(C(=O)N1CCC(CNS(=O)(=O)Cc2ccccc2)CC1)c1cc2ccccc2o1`, the inhibition was -2.01%.

`O=C(CCN1C(=O)c2ccccc2C1=O)NNC(=O)c1ccc(Cl)cc1Cl`: the inhibition is -3.56%.

For `O=C(NCc1ccccc1)[C@@H]1CCCN1C(=O)[C@H]1CCCN1C(=O)c1cccc(Cl)c1`, the inhibition was 5.36%.

For `O=S1(=O)c2c(cccc2N2CCCC2)O[C@H](COCc2ccccc2)CN1C1CC1`, the inhibition was 19.3% (active).

Consider `CCOC(=O)c1ccc(NC(=O)CNC(=O)c2ccco2)cc1`, for which the inhibition is -5.65%.

Regarding `COC(=O)C1=C(C)N(Cc2ccc(F)cc2)C(=S)NC1c1cccc(Cl)c1` (centres undefined), the inhibition was 3%.

Take `Cc1ccc(C(=O)NCC(=O)O)cc1S(=O)(=O)N1CCCCC1`: the inhibition was 21.8% (active).

Consider `CN1C(=O)CN2CCc3ccccc3C2c2cc(Cl)ccc21` (centres undefined), for which the inhibition was -2.81%.

Consider `O=C(Nc1ccccc1)c1ccccc1Br`, for which the inhibition was -6.01%.

Take `Cc1nc(NC(=O)C(C)(C)C)sc1[N+](=O)[O-]`: the inhibition is -8.33%.

For the compound `COC(=O)[C@]12C[C@H](CC(=O)NCCc3ccccc3OC)C(=O)N(Cc3ccccc3)C1=C[C@H](C(C)C)O[C@@H]2C1CC1`, the inhibition is 0.38%.

Regarding `O=C(N[C@H](Cc1ccccc1)C(=O)N1CCCN(Cc2cccs2)CC1)[C@H]1O[C@@H](n2ccc(=O)[nH]c2=O)[C@H](O)[C@@H]1O`, the inhibition was -1.23%.

On to `O=C1CCCCC1C(=O)c1ccccc1` (centres undefined), for which the inhibition is -0.19%.

Turning to `CCCCCCCCN1C(=O)[C@@H](CC(=O)NCc2ccc(C)o2)C[C@@]2(C(=O)OC)C1=C[C@H](C(C)(C)C)O[C@@H]2C`, the inhibition was 1.15%.

On to `COC(=O)c1cc2c(c3c4ccccc4n(S(=O)(=O)c4cccc(C)c4)c13)C(=O)N(Cc1ccccc1)C2`, for which the inhibition is -0.99%.

Take `C=CCN=C1NC(c2ccccc2)C(C(=O)OC)=C(C)N1Cc1ccc(C(F)(F)F)cc1` (centres undefined): the inhibition was -2.66%.

Regarding `O=C(O)Cn1cnc2c(NCc3ccccc3)ncnc21`, the inhibition is -4.94%.

Turning to `CSc1ccc(Oc2cccc3c2S(=O)(=O)N([C@H](C)c2ccccc2)C[C@@H](COCc2ccccc2)O3)cc1C`, the inhibition is 11.5%.

As for `O=S1(=O)c2c(cccc2N2CCCCC2)O[C@H](COCc2ccccc2)CN1C1CC1`, the inhibition was 2.48%.

Take `C#CCN([C@@H](C)C(=O)OCC)S(=O)(=O)c1ccc(Br)cc1F`: the inhibition was 1.93%.

On to `O=S(=O)(c1cccs1)N1CCCc2nc(-c3ccc(Br)cc3)ccc21`, for which the inhibition is 3.53%.

Regarding `COc1ccccc1N(CC(=O)Nc1c(C)n(C)n(-c2ccccc2)c1=O)S(=O)(=O)c1ccccc1`, the inhibition was 3.09%.

For `CC(=N\NC(=O)c1cc(Br)ccc1O)/C(=N/O)C(=O)Nc1ccccc1`, the inhibition was 35.2% (active).

Consider `Cc1ccccc1C(=O)NNC(=O)CN1C(=O)c2ccccc2C1=O`, for which the inhibition was -5.72%.

Regarding `CC(=NNC(N)=O)c1ccc(Cl)c(-n2cccc2)c1`, the inhibition was -1.93%.

With `COCCNC(=S)N(C)[C@H]1C[C@H]2c3[nH]c4ccccc4c3CCN2C[C@H]1[C@H](C)O`, the inhibition was 10.3%.

For the compound `COc1ccccc1-c1ccc([C@@H]2C[C@H]3[C@H](CON3C)CN2S(=O)(=O)c2cc(Cl)cc(Cl)c2)cc1`, the inhibition was -0.88%.

Take `O=C(CN1CCN(c2ccc(O)cc2)CC1)NC1CCCc2ccccc21` (centres undefined): the inhibition is -3.37%.

The values are drawn from PubChem BioAssay AID651800 (The Scripps Research Institute Molecular Screening Center, 2012).
